A word on the inhibition: it is the drop in the measured response relative to a control, in per cent.

SMILES strings stand for the structures. In all, about 300,000 compounds went through this assay and about 3,200 (1.1%) were called active. Rule as the data show it: active = inhibition above about 75%; inconclusive = no clear call, values can overlap the other calls; inactive = below that; tested in HMLE shEcad cells. The entries come from a sample that favours actives as a whole.

The nature of the assay: growth suppression of cancer stem-like cells – cell-based, luminescence, primary screen (AID 2717). The note with it: cancer stem cell-like cells viability, at 7.5 µM, stronger effect = higher value.
Consider `CC(C)(C)c1ccc(C(=O)NCCn2c(N)c(C#N)c3nc4ccccc4nc32)cc1`, for which the inhibition was 35.6% (inactive).

With `O=C(COC(=O)c1n[nH]c2ccccc12)Nc1ccccc1Br`, the inhibition was -14% (inactive).

Turning to `Cc1ccc(-c2nc3ccccc3[nH]2)cc1NC(=O)c1sc2ccccc2c1Cl`, the inhibition is 6.88% (inactive).

Regarding `C=CC[C@H](CC(=O)OC(C)(C)C)C(=O)OC[C@H]1CCCN1C(=O)[C@H](CC=C)CC(=O)N(CCO)Cc1ccccc1`, the inhibition is 4.1% (inactive).

On to `Cc1ccc(S(=O)(=O)Nc2nc(CN3CCOCC3)nc3sc(C)c(C)c23)cc1`, for which the inhibition was -7.69% (inactive).

As for `Cc1ccc(C)c(NC(=S)NNC(=O)c2csc(C)c2)c1`, the inhibition was 3.04% (inactive).

Regarding `COc1ccc(/C=C(\C#N)c2c[nH]c3ccccc23)cc1`, the inhibition is 102% (active).

Regarding `CCNC(=S)N1CCN(S(=O)(=O)c2ccc(Cl)s2)CC1`, the inhibition is -8.45% (inactive).

With `O=C(Nc1cccc(C(F)(F)F)c1)c1ccc(N2CCNCC2)c([N+](=O)[O-])c1`, the inhibition was -16.4% (inactive).

Regarding `COc1cccc(/C=C/c2ccc3ccccc3n2)c1OC(C)=O`, the inhibition is 104% (active).

For `CC1CCCCC12NC(=O)N(CC(=O)OCc1c(F)cccc1Cl)C2=O` (stereo unspecified), the inhibition was -8.77% (inactive).

Turning to `O=C(CC1Nc2ccccc2NC1=O)Nc1ccccc1` (stereo unspecified), the inhibition was 100% (active).

Take `CCCc1cc(-c2nc(-c3ccc(C)cc3)cs2)ccn1`: the inhibition was 101% (active).

Turning to `O=C1c2cccc3cc(Br)cc(c23)C(=O)N1Nc1ccccc1`, the inhibition was 6.61% (inactive).

With `CC(C)=CCCC1(C)C=Cc2c(ccc3c2[nH]c2cc(O)c(C)cc23)O1` (stereo unspecified), the inhibition is 101% (active).

`CN(C(=O)COC(=O)CCCc1c[nH]c2ccccc12)c1c(N)n(Cc2ccccc2)c(=O)[nH]c1=O`: the inhibition was -11.7% (inactive).

In the case of `Cc1cc(C)c(S(=O)(=O)N2CCC(C(=O)OCc3c(C)noc3C)CC2)c(C)c1`, the inhibition is 1.55% (inactive).

For `CCOC(=O)C1=C(NC(=S)NC(=O)c2ccccc2)c2ccccc2CC1(C)C`, the inhibition was 3.23% (inactive).

Take `Cc1c(C(=O)Nc2cccc(S(=O)(=O)N3CCOCC3)c2)oc2ccccc12`: the inhibition is -11% (inactive).

On to `O=C(COC(=O)c1cccnc1Cl)Nc1ccc(S(=O)(=O)N2CCOCC2)cc1`, for which the inhibition was 1.63% (inactive).

In the case of `CCN(C[C@H]1N[C@@](CC)(C(=O)OC)[C@H]2C(=O)N(C)C(=O)[C@@H]12)C(=O)Nc1ccc(F)cc1`, the inhibition was -20.7% (inactive).

In the case of `OC(COc1cccc2ccccc12)CN1CCN(c2ccccn2)CC1` (stereo unspecified), the inhibition is -5.87% (inactive).

Take `COc1cc(OC)nc(S(C)(=O)=O)n1`: the inhibition is 2.64% (inactive).

For the compound `COc1ccccc1C(=O)COC(=O)COc1ccc(C#N)cc1`, the inhibition is 2.49% (inactive).

Consider `CCOC(=O)/C(=C\c1ccc([N+](=O)[O-])cc1)C(=O)c1cc(C(C)=O)c(Nc2ccccc2)s1`, for which the inhibition was 88.4% (active).

Regarding `Cc1noc(C)c1NC(=O)Nc1ccc2c(c1)C(=O)N([C@H](C)CO)C[C@H](C)[C@@H](CN(C)S(=O)(=O)c1cn(C)cn1)O2`, the inhibition was -15.6% (inactive).

`CCN1/C(=C/c2ccc3ccc(C)cc3[n+]2CC)Sc2ccccc21`: the inhibition is 17.6% (inactive).

For `CCCC(CNC(=O)COC(=O)C1=NNC(=O)CC1)c1ccc(Cl)cc1Cl` (stereo unspecified), the inhibition is -14.7% (inactive).

Take `N#Cc1nc(-c2ccc(OCc3ccccc3)cc2)oc1NCCCN1CCOCC1`: the inhibition is 86.3% (active).

Regarding `Cc1nc2ccccc2nc1N/N=C/c1ccc(O)cc1O`, the inhibition was 63.2% (inactive).

Regarding `O=C(COc1ccccc1F)NNC(=O)c1cc(Br)ccc1Cl`, the inhibition is 7.13% (inactive).

With `O=c1c2ccccc2nc2n1C1(CCCCC1)Cc1ccccc1-2`, the inhibition was 76.3% (active).

As to `COCCCNC(=O)CC1C[C@H](C(=O)N2CCCCC2)[C@@]2(CCc3ccccc3)c3[nH]c4ccccc4c3CCN2C1=O` (stereo partly specified), the inhibition is -19.5% (inactive).

`CCN(CC)c1ccc(/C=N/NC(=O)CNC(=O)c2cccnc2)cc1`: the inhibition is -7.16% (inactive).

On to `COc1ccccc1-c1sc2ccccc2c1-c1ccc(C(C)=O)cc1`, for which the inhibition was 29.6% (inactive).

`C=C(C)COc1ccc(-c2n[nH]c(C)c2-c2ccccc2)c(O)c1`: the inhibition was -11.5% (inactive).

On to `N#CCCN(C(=O)COC(=O)c1ccc2c(c1)OCCO2)c1ccccc1`, for which the inhibition was -4.1% (inactive).

For `CN(C(=O)COC(=O)Cc1ccccc1[N+](=O)[O-])C1CCS(=O)(=O)C1` (stereo unspecified), the inhibition was -16.1% (inactive).

As for `O=C(Nc1cc(-c2ccccc2)nn1-c1ccccc1F)c1ccc([N+](=O)[O-])cc1`, the inhibition is 1.45% (inactive).

On to `O=C(COC(=O)c1ccc2c(c1)OCCO2)NCc1ccccc1Cl`, for which the inhibition is -17.4% (inactive).

On to `Oc1c(CN2CCN(c3ccc(F)cc3)CC2)cc(Cl)c2cccnc12`, for which the inhibition is 138% (active).

Regarding `C=CCC[C@H](Cc1ccc(F)cc1)C(=O)OC[C@H](C)NC(=O)[C@H](CC=C)CC(=O)N(CCO)Cc1ccccc1`, the inhibition is -9.39% (inactive).

Take `CC(=O)Nc1ccc(NC(=O)COc2ncnc3ccccc23)cc1`: the inhibition was -6.11% (inactive).

Take `CCOc1ccccc1Nc1nnc(SCC(=O)NCC2CCCO2)s1` (stereo unspecified): the inhibition was -6.96% (inactive).

Take `CCOC(=O)/C(C#N)=C/c1cn(CCC(=O)O)nc1-c1ccc(Br)cc1`: the inhibition is -7.96% (inactive).

`C[C@H]1CN([C@@H](C)CO)C(=O)Cc2cc(NC(=O)Cc3ccccc3)ccc2O[C@H]1CN(C)S(=O)(=O)c1cccs1`: the inhibition is -17% (inactive).

With `O=C(COC(=O)/C=C/c1cccc(Cl)c1)NCc1cccs1`, the inhibition is 2.73% (inactive).

On to `C=CC[C@@H](CC(=O)N[C@@H](CO)Cc1ccccc1)C(=O)NCCOC(=O)[C@@H](CC=C)CC(=O)OC(C)(C)C`, for which the inhibition was -6.46% (inactive).

As to `Cc1ccc(Oc2nc(-c3ccccn3)nc3ccccc23)cc1`, the inhibition was 4.28% (inactive).

For `CC(=O)[C@@]12O[C@@H]1C[C@H]1[C@@H]3CC[C@H]4C[C@@H](O)CC[C@]4(C)[C@H]3CC[C@@]12C`, the inhibition is -0.101% (inactive).

For the compound `Cc1ccc(Nc2c3c(nc4ccccc24)CCC3)cc1`, the inhibition was 2.02% (inactive).

Regarding `CCOCc1c(C(=O)N2CCN(Cc3ccc(Br)s3)CC2)oc2ccccc12`, the inhibition is -4.05% (inactive).

On to `COc1ccc2c(c1)[C@H]1[C@H](CO2)[C@H](c2ccccc2)[C@]2(C)C(=O)Nc3cc(F)c(F)cc3C(=O)N12`, for which the inhibition was 21.6% (inactive).

`Cc1ccc2c(CN3CCN(S(=O)(=O)c4ccccc4C(F)(F)F)CC3)cc(=O)oc2c1`: the inhibition was 0.831% (inactive).

With `CN(Cc1ccc(F)cc1)C(=O)CN1C(=O)c2ccccc2S1(=O)=O`, the inhibition was 1.87% (inactive).

Turning to `O=C(CSc1ncnc2sccc12)NC1CCS(=O)(=O)C1` (stereo unspecified), the inhibition is -16.5% (inactive).

Consider `Cc1cc(-c2n[nH]c(=S)n2/N=C/C(Br)=C/c2ccccc2)n[nH]1`, for which the inhibition was 82.9% (active).

`N#Cc1c(/N=C/N2CCCC2)oc(-c2ccccc2)c1-c1ccccc1`: the inhibition was 127% (active).

Consider `O=[N+]([O-])c1cc(S(=O)(=O)NCCc2ccccn2)ccc1Cl`, for which the inhibition is -19.2% (inactive).

As for `COc1cc(NS(=O)(=O)c2ccc(N=Cc3c(C)[nH]n(-c4ccccc4)c3=O)cc2)nc(OC)n1`, the inhibition was -7.07% (inactive).

For the compound `O=C(CCNC(=O)c1ccccc1Cl)NN=Cc1ccco1`, the inhibition is -8.03% (inactive).

For `O=C1OC[C@@H]2CCCN2C(=O)[C@H](CC(=O)N(CCO)Cc2ccccc2)C/C=C\CC[C@@H]1Cc1ccc(F)cc1`, the inhibition is -11.9% (inactive).

Take `C[C@H]1COC(=O)[C@H](CC(=O)OC(C)(C)C)C/C=C\C[C@@H](CC(=O)N[C@H](CO)Cc2ccccc2)C(=O)N1`: the inhibition was -29.3% (inactive).

Turning to `Cc1cccc(NC(=O)c2ccc(COc3ccccc3[N+](=O)[O-])o2)n1`, the inhibition is 54.5% (inactive).

As to `COc1cc2cc(C(=O)N/N=C/c3cccc(OC)c3OC)[nH]c2cc1OC`, the inhibition is 8.69% (inactive).

Turning to `Cc1ccc(S(=O)(=O)N2CCN(C(=O)CN3C(=O)NC(C)(c4ccc(Cl)cc4)C3=O)CC2)c(C)c1` (stereo unspecified), the inhibition was 3.13% (inactive).

For the compound `O=C(CSc1nnc(-c2ccncc2)o1)Nc1cccc(Cl)c1`, the inhibition is 7.36% (inactive).

Consider `CCC[C@H]1CCCC/C=C\CCCC(=O)OCCN1C(=O)OC(C)(C)C`, for which the inhibition was -20.7% (inactive).

With `COc1ccc(Br)cc1C(=O)Nc1cccc(C)c1C`, the inhibition is -31% (inactive).

For the compound `CC(NC(=O)COC(=O)CCC(=O)c1ccc(Cl)cc1)c1ccccc1` (stereo unspecified), the inhibition was -16.5% (inactive).

Consider `O=C(CC(O)(C(F)(F)F)C(F)(F)F)Nc1ccc(Cl)c(Cl)c1`, for which the inhibition was 98.6% (active).

Turning to `C/C(=N\NC(=S)NCc1ccccc1)c1ccc(Cl)cc1`, the inhibition is 41.6% (inactive).

On to `O=C(OCC(=O)N1CCCCC1)c1ccc(OC(F)(F)F)cc1`, for which the inhibition is -0.262% (inactive).

Turning to `COc1ccc(-c2c(C#Cc3ccsc3)c3cc(-c4ccc(CN5CCOCC5)cc4)ccc3n2C)cc1`, the inhibition is 31.2% (inactive).

Turning to `Cc1ccc(N2C(=O)N3[C@@H]4c5ccccc5OC[C@@H]4[C@@H](c4ccccc4)[C@@]3(C)C2=O)cc1`, the inhibition is -10% (inactive).

`NC1=NC(=O)C(Cc2cccc(Cl)c2Cl)S1` (stereo unspecified): the inhibition is 14.4% (inactive).

In the case of `CC1(C)C=C2[C@H]3CC[C@@H]4[C@@]5(C)CCC(=O)C(C)(C)[C@@H]5CC[C@@]4(C)[C@]3(C)CC[C@@]2(C(=O)O)CC1`, the inhibition is 107% (active).

`O=C(CCc1ccc(S(=O)(=O)N2CCOCC2)cc1)OCC(=O)c1ccc(Br)cc1`: the inhibition was 7.19% (inactive).

As to `Cc1cccc(N=C2NN=C(c3c[nH]c4ccccc34)CS2)c1`, the inhibition was 80% (active).

For the compound `O=C(O)c1ccc(NC(=O)c2ccc(COc3ccc(Cl)cc3)o2)cc1`, the inhibition was -2.6% (inactive).

Regarding `Cc1ccc(OCc2nc3ccccc3n2C)cc1`, the inhibition was -4.74% (inactive).

Turning to `COc1ccc(C(=O)COC(=O)C(O)c2ccccc2)c(OC)c1` (stereo unspecified), the inhibition was 3.81% (inactive).

Take `Cc1cc(C)nc(S/C=C/C(=O)c2ccccc2)n1`: the inhibition is 49.1% (inactive).

With `COc1cc(OC)cc(-c2nnc(N(C)C(=O)c3ccncc3)s2)c1`, the inhibition was -13.2% (inactive).

For `Cc1cccc(C)c1Nc1nnc(SCC(=O)NCCCN2CCCC2=O)s1`, the inhibition is -7.62% (inactive).

On to `Cc1cc(NC(=O)CN2C(=O)NC(CC(C)C)C2=O)no1` (stereo unspecified), for which the inhibition was -1.14% (inactive).

The values above are taken from PubChem BioAssay AID2717 (Broad Institute, 2010).
